Each structure is given as a SMILES string. Unmarked numbers belong to inactive results. Inconclusive results are not listed. Active and inactive are the calls of the source. Unless noted, calls follow the shape of the dose curve; as a rule, active = well fitted curve in the direction sought with a large enough effect in the repeat runs; inconclusive = weak or mixed curves; inactive = no such curve, though single readings can be large; an effect the other way counts as inactive or inconclusive.

Test [1] in a line: qHTS assay to test for compound auto fluorescence at 535 nm (green) in HEK293 cells (AID 720680). On the technique in general: qHTS replaces the single test concentration by a dilution series.
Test [2] in a line: qHTS assay to test for compound auto fluorescence at 460 nm (blue) in HEK293 cell free culture (AID 720681). A digest of the protocol:
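Blue fluorescence (Ex 405/Em 460 nm, triamterene-equivalent) was read immediately after pin transfer of compound or DMSO into medium (DMEM, 10% FBS) without cells.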

Test [3] can be described thus: qHTS assay to test for compound auto fluorescence at 590 nm (red) in HEK293 cell free culture (AID 720683). A digest of the protocol:
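Red-channel autofluorescence of compounds in culture medium (DMEM, 10% FBS), no cells, measured at 540/590 nm. Rose Bengal sodium is the reference fluorophore for equivalence.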

Test [4] is described as follows: qHTS assay to test for compound auto fluorescence at 590 nm (red) in HepG2 cell free culture (AID 720684). A digest of the protocol: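 Steps: dispense MEM/10% FBS medium, no cells; pin compound or DMSO vehicle; read red channel, Ex/Em 540/590 nm. Output given as Rose Bengal sodium equivalents.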
Test [5] is described as follows: qHTS assay to test for compound auto fluorescence at 460 nm (blue) in HepG2 cell free culture (AID 720685). A digest of the protocol: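 Compound (23 nL) or DMSO pinned into cell-free MEM with 10% FBS; blue fluorescence read at 405/460 nm excitation/emission, expressed as auto-fluorescence equivalency to triamterene.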
A short description of test [6]: qHTS assay to test for compound auto fluorescence at 535 nm (green) in HepG2 cell free culture (AID 720686).
Test [7] is described as follows: qHTS assay to test for compound auto fluorescence at 460 nm (blue) in HepG2 cells (AID 720687). A digest of the protocol:
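Blue-channel autofluorescence (Ex/Em 405/460 nm, triamterene-equivalent) was measured after 1 hr compound exposure at 37 C, 5% CO2. Cells were HepG2, plated overnight at 37 C in MEM plus 10% FBS.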

The target of test [8] is Glucocorticoid receptor (Homo sapiens) (UniProt P04150). Put plainly: qHTS assay to identify small molecule agonists of the glucocorticoid receptor (GR) signaling pathway (AID 720691; active = well fitted activation curve with a large enough effect in the signal ratio in the repeat runs, not every such curve was filed as active; the % refers to the signal ratio). A digest of the protocol:
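GR-bla HeLa cells carrying a GRE-driven beta-lactamase reporter, exposed to compounds for 18 h at 37 C. Reporter activation read as fluorescence after 2 h with LiveBLAzer B/G FRET substrate at room temperature.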

Test [9] has the same target. Nature of the test: qHTS assay to identify small molecule antagonists of the glucocorticoid receptor (GR) signaling pathway (AID 720692; active = well fitted inhibition curve with a large enough effect in the signal ratio in the repeat runs, not every such curve was filed as active; the % refers to the signal ratio). A digest of the protocol: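 GR-bla HeLa cells carrying a GRE-driven beta-lactamase reporter received compound after 4 h plating, then dexamethasone (5 nM final). After 18 h at 37C, the FRET substrate was loaded for 2 h at room temperature and fluorescence read.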

The nature of test [10]: qHTS assay for identifying genotoxic compounds that show differential cytotoxicity against isogenic chicken DT40 cell lines with known DNA damage response pathways - wild type cell line (AID 743012). Also: nearly all actives have a fitted effect of over 60% in size. A digest of the protocol: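 Wild-type DT40 cells (300/well) exposed to compounds for 40 hours at 37 C/5% CO2. Viability read by CellTiter-Glo luminescence after 30 min at room temperature.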

A short description of test [11]: qHTS assay for identifying genotoxic compounds that show differential cytotoxicity against isogenic chicken DT40 cell lines with known DNA damage response pathways - Rev3 mutant cell line (AID 743014). Also: nearly all actives have a fitted effect of over 55% in size.
Test [12] in a line: qHTS assay for identifying genotoxic compounds that show differential cytotoxicity against isogenic chicken DT40 cell lines with known DNA damage response pathways - Rad54/Ku70 mutant cell line (AID 743015). Also: nearly all actives have a fitted effect of over 60% in size. Also: potency is read from the fitted curve at half-maximal effect.
The nature of test [13]: qHTS assay to identify small molecule antagonists of the androgen receptor (AR) signaling pathway - cell viability counter screen (AID 743033; also: nearly all actives have a fitted effect of over 45% in size).
A short description of test [14]: qHTS assay to identify small molecule antagonists of the androgen receptor (AR) signaling pathway using the MDA cell line - cell viability counter screen (AID 743041; also: nearly all actives have a fitted effect of over 45% in size). A digest of the protocol: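 Cells were plated at 3,000 per well and left 5 h. Compounds in DMSO were then pinned in, followed by R1881. After 16 h at 37C, CellTiter-Fluor fluorescence gave viability.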

Test [15] is described as follows: qHTS assay to identify small molecule antagonists of the glucocorticoid receptor (GR) signaling pathway - cell viability counter screen (AID 720693). Also: nearly all actives have a fitted effect of over 55% in size.
The target of test [16] is Androgen receptor (Homo sapiens) (UniProt P10275). Nature of the test: qHTS assay to identify small molecule antagonists of the androgen receptor (AR) signaling pathway (AID 743035; active = well fitted inhibition curve with a large enough effect in the signal ratio in the repeat runs, not every such curve was filed as active; the % refers to the signal ratio). A digest of the protocol:
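HEK293 cells stably carrying UAS-beta-lactamase reporter, 2,000/well, given compounds plus R1881 agonist and incubated 16 h at 37C. LiveBLAzer B/G FRET substrate then added for 2 h at room temperature before fluorescence reading.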

The target is the same in test [17]. Nature of the test: qHTS assay to identify small molecule agonists of the androgen receptor (AR) signaling pathway using the MDA cell line (AID 743040; also: nearly all actives have a fitted effect of over 20% in size). A digest of the protocol: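 Cells plated, 5 h at 37C/0% CO2; compound or DMSO pinned; 16 h at 37C; ONE-Glo added; luminescence measured after 30 min at room temperature. Reporter line: MDA-kb2 with MMTV-luciferase responsive to AR and GR.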

Test [18] has the same target. Put plainly: qHTS assay to identify small molecule antagonists of the androgen receptor (AR) signaling pathway using the MDA cell line (AID 743042; also: nearly all actives have a fitted effect of over 55% in size). A digest of the protocol: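 Antagonist mode: compounds plus R1881 agonist added to MDA-kb2 AR-luc cells, incubated 16 h at 37C. Luciferase reporter luminescence quantified, with multiplexed CellTiter-Fluor readout for cell viability.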

Test [19] shares this target. Nature of the test: qHTS assay to identify small molecule agonists of the androgen receptor (AR) signaling pathway (AID 743036; active = well fitted activation curve with a large enough effect in the signal ratio in the repeat runs, with a control signal flat, not every such curve was filed as active; the % refers to the signal ratio). A digest of the protocol:
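Screening used 2,000 AR-bla HEK293 cells per well, treated 16 h at 37C with test compounds in DMSO alongside positive and DMSO-only controls; beta-lactamase activity was then read by LiveBLAzer B/G FRET fluorescence after 2 h at room temperature.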

The nature of test [20]: qHTS assay to test for compound auto fluorescence at 535 nm (green) in HEK293 cell free culture (AID 720682). A digest of the protocol: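 DMEM + 10% FBS, cell-free; cpd or DMSO pinned in; Ex485/Em535 read; output as fluorescein-equivalent signal.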
% is scaled to controls: 0 for no effect and ±100 for the full control effect.

Sequence of Androgen receptor (Homo sapiens) (P10275 whole entry, looked up): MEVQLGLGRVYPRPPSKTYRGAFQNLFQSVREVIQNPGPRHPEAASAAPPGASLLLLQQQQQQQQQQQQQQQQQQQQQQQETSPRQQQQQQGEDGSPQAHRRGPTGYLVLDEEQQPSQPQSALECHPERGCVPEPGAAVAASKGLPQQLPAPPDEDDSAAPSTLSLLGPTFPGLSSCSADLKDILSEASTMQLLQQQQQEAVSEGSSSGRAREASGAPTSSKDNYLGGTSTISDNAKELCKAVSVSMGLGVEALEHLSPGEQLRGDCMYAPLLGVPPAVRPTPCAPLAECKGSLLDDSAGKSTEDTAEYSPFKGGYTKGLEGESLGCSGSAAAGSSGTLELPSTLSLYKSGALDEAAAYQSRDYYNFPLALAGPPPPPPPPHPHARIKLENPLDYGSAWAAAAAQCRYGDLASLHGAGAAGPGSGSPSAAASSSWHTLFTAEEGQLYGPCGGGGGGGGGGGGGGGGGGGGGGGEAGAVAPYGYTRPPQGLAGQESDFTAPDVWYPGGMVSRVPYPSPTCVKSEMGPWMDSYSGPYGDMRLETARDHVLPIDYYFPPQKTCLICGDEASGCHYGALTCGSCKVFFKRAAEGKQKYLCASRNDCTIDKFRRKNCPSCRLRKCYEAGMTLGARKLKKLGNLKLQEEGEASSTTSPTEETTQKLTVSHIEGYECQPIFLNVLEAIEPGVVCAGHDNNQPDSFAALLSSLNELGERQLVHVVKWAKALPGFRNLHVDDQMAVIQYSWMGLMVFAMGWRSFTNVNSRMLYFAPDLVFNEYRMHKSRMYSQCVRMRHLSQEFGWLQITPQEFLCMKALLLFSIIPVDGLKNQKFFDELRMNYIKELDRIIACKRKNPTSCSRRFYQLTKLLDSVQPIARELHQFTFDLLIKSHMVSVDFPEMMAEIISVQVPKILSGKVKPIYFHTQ
Sequence of Glucocorticoid receptor (Homo sapiens) (P04150 whole entry, looked up): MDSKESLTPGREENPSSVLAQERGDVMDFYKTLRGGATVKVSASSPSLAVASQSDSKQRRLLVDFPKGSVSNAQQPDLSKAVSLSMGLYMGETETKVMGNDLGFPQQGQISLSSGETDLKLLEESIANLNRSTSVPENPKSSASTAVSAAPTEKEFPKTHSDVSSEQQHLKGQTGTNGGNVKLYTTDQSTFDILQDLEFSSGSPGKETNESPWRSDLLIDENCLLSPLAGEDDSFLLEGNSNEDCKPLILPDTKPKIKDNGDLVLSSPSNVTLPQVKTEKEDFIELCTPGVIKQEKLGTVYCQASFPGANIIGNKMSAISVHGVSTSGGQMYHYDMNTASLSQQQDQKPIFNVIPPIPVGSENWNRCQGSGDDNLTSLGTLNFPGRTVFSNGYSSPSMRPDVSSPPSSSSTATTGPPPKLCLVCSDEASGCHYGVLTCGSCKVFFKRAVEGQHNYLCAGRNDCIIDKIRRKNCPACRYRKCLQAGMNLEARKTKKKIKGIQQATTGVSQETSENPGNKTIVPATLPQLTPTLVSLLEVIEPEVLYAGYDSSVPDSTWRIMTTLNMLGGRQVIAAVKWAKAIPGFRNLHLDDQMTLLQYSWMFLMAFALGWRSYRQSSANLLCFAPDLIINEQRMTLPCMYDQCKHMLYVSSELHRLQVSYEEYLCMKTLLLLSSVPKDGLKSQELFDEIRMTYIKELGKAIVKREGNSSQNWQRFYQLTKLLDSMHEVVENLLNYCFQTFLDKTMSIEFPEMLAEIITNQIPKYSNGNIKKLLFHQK

Take `C[C@H](N)[C@H](O)c1cccc(O)c1`: the fluorescence, % of fluorescein in [1] is 0.0113% [at 18.6 µM]. In addition, the fluorescence, % of fluorescent control was 2.08% [at 18.6 µM] in test [2], 0.0224% [at 18.6 µM] in test [3], 1.92% [at 18.6 µM] in test [5] and 1.56% [at 18.6 µM] in [7]. In addition, the fluorescence, % of Rose Bengal in test [4] was -0.249% [at 18.6 µM]. In addition, in test [6], the fluorescence, % of fluorescein control was 0.027% [at 18.6 µM]. Further, the Potency result in test [8], in test [10], in test [11], in test [12] and in test [13] was “inactive” throughout. Moreover, the call in [9] was inactive.
Consider `CCCCCCCCCCl`, for which the outcome in test [1], in test [2], in test [3], in test [4], in test [5] and in [6] was inactive. Further, the call in test [7] was inactive. In addition, the Potency entry in test [10], in [11], in [12], in [13] and in [14] was “inactive” throughout.
For `CCOC(=O)CC(=O)c1ccccc1`, the compound was called inactive in [1], in test [2], in test [3], in test [4], in [5] and in [6]. In addition, the call in test [7], in test [9] and in test [15] was inactive. The Potency result in test [8], in test [10], in test [12], in test [13] and in [14] was “inactive” in each case.
Turning to `CC1(CO)CN(c2ccccc2)NC1=O` (stereo not drawn), the result in [1], in [2], in test [3], in [4], in test [5] and in test [6] was inactive. The outcome in test [7], in test [15] and in [17] was inactive. Besides, the Potency result in test [10], in [11], in test [13], in [16], in [14] and in test [18] was “inactive” throughout.
Turning to `O=C(O)C(=O)Cc1ccccc1`, the result in [1], in test [2], in test [3], in test [4], in [5] and in test [6] was inactive. Also, the compound was classed as inactive in test [7], in test [9], in test [19] and in test [17]. Further, the Potency entry in [10], in test [11], in [12], in [13], in [16] and in test [18] was “inactive” each time.
Turning to `COC(=O)CCCCCCCC(=O)OC`, the call in test [1], in [2], in test [3], in [4], in [5] and in [6] was inactive. For the same compound, the outcome in test [7], in test [9] and in [15] was inactive. Moreover, the Potency result in [8], in [11] and in [13] was “inactive” in each case.
Consider `O=C(/N=N/C(=O)OCc1ccccc1)OCc1ccccc1`, for which the outcome in test [1], in test [2], in test [3], in test [4], in test [5] and in test [6] was inactive. Also, the compound was classed as inactive in test [7] and in test [15]. Also, the Potency in [12] is 61.1 µM (active). The Potency result in [13] and in test [14] was “inactive” in each case.
`COc1cc(NS(=O)(=O)c2ccc(N)cc2)nc(OC)n1`: the fluorescence, % of fluorescein in test [1] was 0.0037% [at 18.6 µM]. In [20], the activity change was -0.0247% [at 18.6 µM]. Besides, the fluorescence, % of fluorescent control in test [3] was 0.0115% [at 18.6 µM]; in test [5], -0.0655% [at 18.6 µM]; in [7], 0.0701% [at 18.6 µM]. Also, the fluorescence, % of Rose Bengal in test [4] was 0.441% [at 18.6 µM]. Further, the fluorescence, % of fluorescein control in test [6] was -0.0376% [at 18.6 µM]. In addition, the Potency entry in test [8], in [10], in [11], in test [12], in test [13] and in test [16] was “inactive” throughout. For the same compound, the Potency entry in [14] and in test [18] was “inactive” in each case. Further, the result in [9], in test [15], in test [19] and in test [17] was inactive.
`NCCN1CCOCC1`: the compound was classed as inactive in test [1], in test [2], in test [3], in [4], in test [5] and in [6]. The result in test [7], in [9] and in [15] was inactive. Moreover, the Potency result in test [10], in test [12], in test [13] and in [14] was “inactive” in each case.
Consider `COc1nccnc1NS(=O)(=O)c1ccc(N)cc1`, for which the result in test [1], in [2], in [4], in test [5], in test [6] and in test [7] was inactive. Also, the outcome in [19] and in test [17] was inactive. For the same compound, the Potency entry in test [10], in [11], in test [12], in test [13], in test [14] and in [18] was “inactive” each time.
Regarding `NCCS`, the outcome in test [1], in [2], in [3], in test [4], in [5] and in test [6] was inactive. Also, the compound was classed as inactive in test [7] and in test [15]. The Potency entry in test [10], in [11], in [12], in test [13] and in test [14] was “inactive” throughout.
For the compound `CCCC(=O)C(C)=O`, the outcome in test [1], in test [2], in test [3], in [4], in [5] and in test [6] was inactive. The result in [7] and in test [9] was inactive. The Potency result in [8], in test [10], in test [11], in test [12], in test [13] and in test [14] was “inactive” each time.
`C[Si](C)=O`: in test [1], the fluorescence, % of fluorescein is 0.04% [at 9.17 µM]. Besides, the fluorescence, % of fluorescent control in test [2] was -0.225% [at 9.17 µM]; in test [3], -0.414% [at 9.17 µM]; in test [5], -0.0659% [at 9.17 µM]; in test [7], -0.132% [at 9.17 µM]. Besides, in [4], the fluorescence, % of Rose Bengal was -0.0951% [at 9.17 µM]. For the same compound, the fluorescence, % of fluorescein control in [6] was 0.113% [at 9.17 µM]. Besides, in [9], the activity change, negative = inhibition is 3.35% [at 7.04 µM]. The viability change, negative = cytotoxic is -9.5% [at 7.04 µM] in [15] and -9.84% [at 8.47 µM] in [14]. In addition, the values for the activity change, negative = cytotoxicity in test [10], in [12] and in test [13] were 12.9% [at 8.52 µM], 1.94% [at 8.55 µM] and 2.74% [at 7.04 µM], respectively. Also, in test [11], the activity, negative = cytotoxicity is -9.66% [at 8.53 µM].
Take `O=C(OCC1(COC(=O)c2cccnc2)CCCC(COC(=O)c2cccnc2)(COC(=O)c2cccnc2)C1O)c1cccnc1`: the result in [1], in test [2], in test [3], in [4], in [5] and in test [6] was inactive. Further, the compound was classed as inactive in [7], in test [9] and in test [15]. Moreover, the Potency result in [10], in test [11], in test [12] and in test [13] was “inactive” throughout.

For the origin of these results see PubChem BioAssay (Tox21).
